Measurements from PubChem BioAssay AID1159580 (chemical genetic matrix, 2015).
Among all 5,500 compounds or so, about 2,000 (36%) were called active. Another 18% or so got no clear call; they are omitted. No stated cut-off is given here; in the data, active means normalized growth mostly below about 0.91 (no sharp cut-off); inconclusive means no clear call, values can overlap the other calls; inactive means mostly above about 0.92. This is one part of the list.

Test: chemical genetic growth profiling, strain panel (AID 1159580);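 further: tested at 20 µM; growth read once vehicle control cultures reached saturation at 30 °C; 1 = growth at the plate median or of vehicle wells; lower values mean less growth of the strain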
Settings: growth OD

Measured: normalized growth

O=C1C[C@@H](c2ccc(O)cc2)Oc2cc(O)cc(O)c21
inactive: S. cerevisiae deletion strains, locus YJR075W, strain HOC1, active compounds read low 1.02 | S. cerevisiae deletion strains, locus YKL009W, strain mrt4, active compounds read low 1 | S. cerevisiae deletion strains, locus YKL068W, active compounds read low 0.998 | S. cerevisiae deletion strains, locus YKL085W, strain MDH1 (second series), active compounds read low 1 | S. cerevisiae deletion strains, locus YKL085W, strain MDH1, active compounds read low 1 | S. cerevisiae deletion strains, locus YKL160W, strain elf1, active compounds read low 0.985 | S. cerevisiae deletion strains, locus YKL190W, strain CNB1, active compounds read low 1.01 | S. cerevisiae deletion strains, locus YKR001C, strain vps1, active compounds read low 0.999 | S. cerevisiae deletion strains, locus YKR026C, strain gcn3, active compounds read low 0.962 | S. cerevisiae deletion strains, locus YKR091W, strain srl3, active compounds read low 0.973 | S. cerevisiae deletion strains, locus YLL001W, strain dnm1, active compounds read low 0.944 | S. cerevisiae deletion strains, locus YLL026W, active compounds read low 0.967 | S. cerevisiae deletion strains, locus YLL041C, strain sdh2, active compounds read low 0.977 | S. cerevisiae deletion strains, locus YLR027C, strain aat2, active compounds read low 0.982 | S. cerevisiae deletion strains, locus YLR039C, strain RIC1, active compounds read low 1 | S. cerevisiae deletion strains, locus YLR058C, strain SHM2, active compounds read low 1.01 | S. cerevisiae deletion strains, locus YLR102C, strain apc9, active compounds read low 1.02 | S. cerevisiae deletion strains, locus YLR113W, strain HOG1, active compounds read low 0.967 | S. cerevisiae deletion strains, locus YLR221C, strain rsa3, active compounds read low 0.975 | S. cerevisiae deletion strains, locus YLR258W, strain gsy2, active compounds read low 0.968 | S. cerevisiae deletion strains, locus YLR262C, strain YPT6 (second series), active compounds read low 0.962 | S. cerevisiae deletion strains, locus YLR262C, strain YPT6, active compounds read low 0.992 | S. cerevisiae deletion strains, locus YLR268W, strain sec22, active compounds read low 1.01 | S. cerevisiae deletion strains, locus YLR320W, strain mms22, active compounds read low 0.959 | S. cerevisiae deletion strains, locus YLR330W, strain CHS5, active compounds read low 1.02 | S. cerevisiae deletion strains, locus YLR342W, strain FKS1 (second series), active compounds read low 0.989 | S. cerevisiae deletion strains, locus YLR342W, strain FKS1, active compounds read low 0.963 | S. cerevisiae deletion strains, locus YLR357W, strain rsc2, active compounds read low 0.935 | S. cerevisiae deletion strains, locus YLR370C, strain arc18, active compounds read low 0.957 | S. cerevisiae deletion strains, locus YLR371W, strain rom2, active compounds read low 1.03 | S. cerevisiae deletion strains, locus YLR384C, strain iki3, active compounds read low 0.959 | S. cerevisiae deletion strains, locus YLR418C, strain cdc73, active compounds read low 1.03 | S. cerevisiae deletion strains, locus YML016C, strain PPZ1, active compounds read low 1.01 | S. cerevisiae deletion strains, locus YML032C, strain rad52, active compounds read low 1.01 | S. cerevisiae deletion strains, locus YML120C, strain ndi1, active compounds read low 0.957 | S. cerevisiae deletion strains, locus YML124C, strain tub3, active compounds read low 1.02 | S. cerevisiae deletion strains, locus YMR058W, strain fet3, active compounds read low 0.955 | S. cerevisiae deletion strains, locus YMR078C, strain ctf18, active compounds read low 1.02 | S. cerevisiae deletion strains, locus YMR125W, strain sto1, active compounds read low 0.938 | S. cerevisiae deletion strains, locus YMR129W, active compounds read low 0.966 | S. cerevisiae deletion strains, locus YMR205C, strain PFK2, active compounds read low 0.942 | S. cerevisiae deletion strains, locus YMR223W, strain ubp8, active compounds read low 1.01 | S. cerevisiae deletion strains, locus YMR231W, strain pep5, active compounds read low 0.976 | S. cerevisiae deletion strains, locus YMR263W, strain SAP30, active compounds read low 1.01 | S. cerevisiae deletion strains, locus YMR307W, strain GAS1, active compounds read low 0.994 | S. cerevisiae deletion strains, locus YNL067W, strain RPL9B, active compounds read low 1.01 | S. cerevisiae deletion strains, locus YNL071W, strain lat1, active compounds read low 0.967 | S. cerevisiae deletion strains, locus YNL128W, strain TEP1, active compounds read low 1.02 | S. cerevisiae deletion strains, locus YNL153C, strain GIM3, active compounds read low 1.01 | S. cerevisiae deletion strains, locus YNL183C, strain NPR1, active compounds read low 0.936 | S. cerevisiae deletion strains, locus YNL209W, strain ssb2, active compounds read low 0.966 | S. cerevisiae deletion strains, locus YNL233W, strain BNI4, active compounds read low 0.999 | S. cerevisiae deletion strains, locus YNL248C, strain rpa49, active compounds read low 0.969 | S. cerevisiae deletion strains, locus YNL250W, strain rad50, active compounds read low 1.01 | S. cerevisiae deletion strains, locus YNL271C, strain bni1, active compounds read low 1.01 | S. cerevisiae deletion strains, locus YNL298W, strain CLA4, active compounds read low 1.03 | S. cerevisiae deletion strains, locus YNL307C, strain MCK1, active compounds read low 1.01 | S. cerevisiae deletion strains, locus YNL322C, strain KRE1 (second series), active compounds read low 0.982 | S. cerevisiae deletion strains, locus YNL322C, strain KRE1, active compounds read low 1.01 | S. cerevisiae deletion strains, locus YNR049C, strain mso1, active compounds read low 0.959 | S. cerevisiae deletion strains, locus YNR052C, strain pop2, active compounds read low 1.01 | S. cerevisiae deletion strains, locus YOL006C, strain TOP1, active compounds read low 0.997 | S. cerevisiae deletion strains, locus YOL012C, strain htz1 0.851 | S. cerevisiae deletion strains, locus YOL147C, strain pex11, active compounds read low 1.02 | S. cerevisiae deletion strains, locus YOR001W, strain rrp6, active compounds read low 0.983 | S. cerevisiae deletion strains, locus YOR061W, strain CKA2, active compounds read low 1.02 | S. cerevisiae deletion strains, locus YOR069W, strain VPS5, active compounds read low 1.01 | S. cerevisiae deletion strains, locus YOR070C, strain gyp1, active compounds read low 0.964 | S. cerevisiae deletion strains, locus YOR080W, strain dia2, active compounds read low 0.976 | S. cerevisiae deletion strains, locus YOR083W, strain WHI5, active compounds read low 0.996 | S. cerevisiae deletion strains, locus YOR106W, strain vam3, active compounds read low 0.963 | S. cerevisiae deletion strains, locus YOR136W, strain idh2, active compounds read low 1.02 | S. cerevisiae deletion strains, locus YOR144C, strain elg1, active compounds read low 1.01 | S. cerevisiae deletion strains, locus YOR184W, strain ser1, active compounds read low 1 | S. cerevisiae deletion strains, locus YOR231W, strain MKK1, active compounds read low 0.95 | S. cerevisiae deletion strains, locus YOR265W, strain rbl2, active compounds read low 0.969 | S. cerevisiae deletion strains, locus YOR270C, strain vph1, active compounds read low 0.902 | S. cerevisiae deletion strains, locus YOR290C, strain snf2, active compounds read low 0.923 | S. cerevisiae deletion strains, locus YOR316C, strain cot1, active compounds read low 1.01 | S. cerevisiae deletion strains, locus YPL051W, strain arl3, active compounds read low 0.984 | S. cerevisiae deletion strains, locus YPL055C, strain LGE1, active compounds read low 1.02 | S. cerevisiae deletion strains, locus YPL078C, strain atp4, active compounds read low 0.971 | S. cerevisiae deletion strains, locus YPL106C, strain sse1, active compounds read low 0.957 | S. cerevisiae deletion strains, locus YPL240C, strain hsp82, active compounds read low 0.978 | S. cerevisiae deletion strains, locus YPL241C, strain CIN2, active compounds read low 1 | S. cerevisiae deletion strains, locus YPL256C, strain CLN2, active compounds read low 0.921 | S. cerevisiae deletion strains, locus YPR119W, strain clb2, active compounds read low 1.01 | S. cerevisiae deletion strains, locus YPR141C, strain kar3, active compounds read low 1.01 | S. cerevisiae deletion strains, locus YPR163C, strain tif3, active compounds read low 1 | S. cerevisiae deletion strains, locus YPR167C, strain met16, active compounds read low 1.01 | S. cerevisiae deletion strains, strain wtn01, active compounds read low 1.02 | S. cerevisiae strains, strain wild type, active compounds read low 1.01
